In PubChem BioAssay (EPA / NIEHS):
Inconclusive results are not listed. Calls of active or inactive are those of the source. Rule for the calls, unless noted: active = hit-call score of the fitted dose curve at least 0.9, where 1 is the maximum; inconclusive = response in the unintended direction; inactive = score below 0.9.

How the values were obtained:
[1] = ATG_TAL_CIS: Attagene CIS-FACTORIAL HepG2 Assay for human TAL Basal Promoter (AID 2282966; active = hit-call score of the fitted dose curve at least 0.9, where 1 is the maximum; inactive = score below 0.9;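 note: background control endpoint measuring basal TAL promoter reporter mRNA not a specific factor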); conditions: HepG2 Attagene cis-factorial TAL promoter reporter; actives raise or lower the signal
Outline: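 HepG2 cells were transiently transfected with promoter-driven multiplexed reporter units and dosed for 24 h. Reporter mRNA was measured by RT-PCR with capillary electrophoresis fluorescence; bidirectional fits used DMSO as baseline, serving as a background control.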

[2] = ATG_VDRE_CIS: Attagene CIS-FACTORIAL HepG2 Assay for human Vitamin D Receptor Element (VDRE) (AID 2282968; active = hit-call score of the fitted dose curve at least 0.9, where 1 is the maximum; inactive = score below 0.9); conditions: HepG2 VDRE cis-reporter transcription, actives raise or lower the signal
Outline: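 HepG2 cells transiently transfected with cis-element reporter units, dosed 24 h; reporter mRNA measured by RT-PCR, 6-FAM labeling, HpaI digestion and capillary electrophoresis. Activity fitted bidirectionally against DMSO baseline.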

[3] = target: Nuclear receptor subfamily 1 group I member 3 (Homo sapiens) (UniProt Q14994); experiment: ATG_CAR_TRANS: Attagene TRANS-FACTORIAL HepG2 Assay for human Constitutive Androstane Receptor (CAR) (AID 2282969); conditions: HepG2 Attagene TRANS-FACTORIAL CAR reporter;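 note: activators raise reporter mRNA above DMSO so AC50 marks induction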
Outline: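 HepG2 cells transiently transfected with multiplexed GAL4-UAS reporter units expressing chimeric NR-Gal4 proteins; compound exposure 24 h. Reporter mRNA measured by RT-PCR, 6-FAM labelling, HpaI digestion and capillary electrophoresis; gain-of-signal fitted against DMSO baseline.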

[4] = target: X-box-binding protein 1 (Homo sapiens) (UniProt P17861); experiment: ATG_Xbp1_CIS: Attagene CIS-FACTORIAL HepG2 Assay for human X-box Binding Protein 1 (XBP1) (AID 2282972; active = hit-call score of the fitted dose curve at least 0.9, where 1 is the maximum; inactive = score below 0.9); conditions: HepG2 XBP1 cis-element reporter, Attagene multiplex; actives raise or lower the signal
Outline: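 HepG2, transient MRTU transfection (cis-promoter driven), 24 h compound exposure. Total RNA → oligo(dT) RT → PCR → 6-FAM labeling → HpaI cut → CE. Bidirectional fit vs DMSO.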

[5] = ATG_M_19_TRANS: Attagene TRANS-FACTORIAL HepG2 Assay for M19 Transcription Factor (Internal Marker) (AID 2282974); conditions: HepG2 Attagene TRANS-FACTORIAL M19 internal marker reporter
Outline: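 Using RT-PCR and capillary electrophoresis, reporter mRNA from transiently transfected human HepG2 cells was quantified following 24 h exposure; activity was fitted in the positive direction against DMSO.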

[6] = ATG_GAL4_TRANS: Attagene TRANS-FACTORIAL HepG2 Assay for GAL4 (Internal Marker) (AID 2282976); conditions: HepG2 Attagene TRANS GAL4 internal marker reporter
Outline: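 HepG2 cells transiently transfected with multiplexed GAL4-UAS reporter constructs were dosed for 24 h. Reporter mRNA was measured by RT-PCR, 6-FAM primer extension, HpaI digestion and capillary electrophoresis, and gain of signal was fitted relative to DMSO.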

[7] = target: Glucocorticoid receptor (Homo sapiens) (UniProt P04150); experiment: ATG_GR_TRANS: Attagene TRANS-FACTORIAL HepG2 Assay for human Glucocorticoid Receptor (GR) (AID 2282978); conditions: HepG2 Attagene TRANS GR reporter, mRNA transcription;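 note: activators score as hits since higher reporter transcript over DMSO is fitted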
Outline: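 Exogenous NR-GAL4 fusion activity was assessed through induced GAL4-UAS reporter transcripts in transfected human HepG2 cells, quantified after 24 h by RT-PCR and fluorescent capillary electrophoresis with DMSO as baseline.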

[8] = target: Bile acid receptor (Homo sapiens) (UniProt Q96RI1); experiment: ATG_FXR_TRANS: Attagene TRANS-FACTORIAL HepG2 Assay for Farnesoid X Receptor (FXR) (AID 2282979); conditions: HepG2 Attagene TRANS FXR-GAL4 reporter transcription;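 note: hits raise reporter mRNA above DMSO so AC50 marks FXR activation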
Outline: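 HepG2 cells transiently transfected with reporter constructs in which a chimeric FXR-GAL4 protein drives a GAL4-UAS reporter; 24 h compound exposure. Reporter mRNA measured by RT-PCR, FAM labelling, HpaI digestion and capillary electrophoresis; gain-of-signal versus DMSO.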

[9] = target: Oxysterols receptor LXR-alpha (Homo sapiens) (UniProt Q13133); experiment: ATG_LXRa_TRANS: Attagene TRANS-FACTORIAL HepG2 Assay for human Liver X Receptor alpha (LXRa) (AID 2282980); conditions: HepG2 Attagene TRANS reporter, LXRa transactivation
Outline: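 HepG2 cells were transiently transfected with multiplexed reporter units driven by chimeric LXRa–GAL4 fusion proteins, then dosed for 24 h. Reporter mRNA was quantified by RT-PCR, fluorescent labelling and capillary electrophoresis; gain of signal fitted against DMSO baseline.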

[10] = target: Oxysterols receptor LXR-beta (Homo sapiens) (UniProt P55055); experiment: ATG_LXRb_TRANS: Attagene TRANS-FACTORIAL HepG2 Assay for human Liver X Receptor beta (LXRb) (AID 2282981); conditions: HepG2 Attagene TRANS GAL4-LXRb reporter, mRNA
Outline: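 HepG2 cells transiently transfected with multiple reporter transcription units carrying chimeric NR-Gal4 proteins acting on GAL4-UAS reporters; compound exposure 24 h. Reporter mRNA quantified by RT-PCR, 6-FAM labelling, HpaI digestion and capillary electrophoresis; gain of signal versus DMSO.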

[11] = target: Hepatocyte nuclear factor 4-alpha (Homo sapiens) (UniProt P41235); experiment: ATG_HNF4a_TRANS: Attagene TRANS-FACTORIAL HepG2 Assay for human Hepatocyte Nuclear Factor 4 alpha (HNF4a) (AID 2282982); conditions: HepG2 HNF4a transactivation reporter, mRNA readout
Outline: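 HepG2 cells transiently transfected with multiplexed GAL4-UAS reporter units responsive to chimeric NR-GAL4 proteins; compound exposure 24 h. Reporter mRNA quantified by RT-PCR, 6-FAM labelling, HpaI digestion and capillary electrophoresis; gain of signal versus DMSO baseline.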

[12] = ATG_M_32_TRANS: Attagene TRANS-FACTORIAL HepG2 Assay for M32 Transcription Factor (Internal Marker) (AID 2282984); conditions: HepG2 Attagene TRANS M32 internal marker reporter
Outline: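 HepG2 cells transiently transfected with multiple GAL4-UAS reporter transcription units, dosed for 24 hours; reporter mRNA quantified by RT-PCR, 6-FAM primer extension, HpaI digestion and capillary electrophoresis. Gain-of-signal fitted versus DMSO baseline; internal background-control marker.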

[13] = target: Transcriptional activator Myb (Homo sapiens) (UniProt P10242); experiment: ATG_Myb_CIS: Attagene CIS-FACTORIAL HepG2 Assay for human Myeloblastosis (Myb) Proto-Oncogene Transcription Factor (AID 2282986; active = hit-call score of the fitted dose curve at least 0.9, where 1 is the maximum; inactive = score below 0.9); conditions: HepG2 Attagene CIS-FACTORIAL Myb reporter transcription; actives raise or lower the signal
Outline: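 In this HepG2 transient-transfection format, cis-regulated reporter mRNA is quantified 24 h post-dosing by RT-PCR with capillary electrophoresis, fitted bidirectionally to DMSO baseline.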

[14] = target: Nuclear respiratory factor 1 (Homo sapiens) (UniProt Q16656); experiment: ATG_NRF1_CIS: Attagene CIS-FACTORIAL HepG2 Assay for human Nuclear Respiratory Factor 1 (NRF1) Orphan Gene (AID 2282987; active = hit-call score of the fitted dose curve at least 0.9, where 1 is the maximum; inactive = score below 0.9); conditions: HepG2 NRF1 cis-element reporter, Attagene multiplex; actives raise or lower the signal
Outline: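 Using DMSO as baseline, gain- or loss-of-signal was fitted for reporter mRNA levels in HepG2 cells transiently transfected with cis-regulated reporter units. Samples were taken 24 h after dosing and read by RT-PCR with capillary electrophoresis.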

[15] = target: Estrogen receptor (Homo sapiens) (UniProt P03372); experiment: ATG_ERa_TRANS: Attagene TRANS-FACTORIAL HepG2 Assay for human Estrogen Receptor alpha (ERa) (AID 2282970); conditions: HepG2 Attagene TRANS ERa GAL4 reporter, mRNA
Outline: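 HepG2 cells transiently transfected with multiplexed GAL4-UAS reporter units; ERa activity read via exogenous chimeric NR-Gal4 protein. After 24 hour compound exposure, reporter mRNA measured by RT-PCR with 6-FAM labelling and capillary electrophoresis; gain-of-signal fitted relative to DMSO.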

[16] = ATG_M_06_TRANS: Attagene TRANS-FACTORIAL HepG2 Assay for M06 Transcription Factor (Internal Marker) (AID 2282983); conditions: HepG2 Attagene TRANS M06 internal marker reporter;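 note: reporter transcript level by RT-PCR then capillary electrophoresis fluorescence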
Outline: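 HepG2 cells transiently transfected with multiplexed GAL4-UAS reporter transcription units; after 24 h compound exposure, reporter mRNA measured by RT-PCR, FAM-labelled primer extension, HpaI digestion and capillary electrophoresis. Gain-of-signal fitted versus DMSO baseline; background control readout.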

[17] = target: Nuclear receptor subfamily 4 group A member 2 (Homo sapiens) (UniProt P43354); experiment: ATG_NURR1_TRANS: Attagene TRANS-FACTORIAL HepG2 Assay for human Nuclear Receptor Related Protein 1 (NURR1) (AID 2282985); conditions: HepG2 Attagene TRANS reporter, mRNA readout
Outline: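 HepG2 cells transiently transfected with GAL4-UAS reporter units and chimeric NR-Gal4 constructs; chemical exposure 24 h. Reporter mRNA quantified by RT-PCR, fluorescent labelling and capillary electrophoresis; gain of signal fitted relative to DMSO baseline.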

[18] = target: Steroid hormone receptor ERR1 (Homo sapiens) (UniProt P11474); experiment: ATG_ERRa_TRANS: Attagene TRANS-FACTORIAL HepG2 Assay for human Estrogen-Related Receptor alpha (ERRa) (AID 2282971); conditions: HepG2 Attagene TRANS reporter, ERRa transactivation
Outline: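 HepG2 cells transiently transfected with multiplexed GAL4-UAS reporter units reading chimeric ERRa-Gal4 activity; 24 h compound exposure. Reporter mRNA measured by RT-PCR, 6-FAM labelling, HpaI digest and capillary electrophoresis; gain of signal fitted versus DMSO baseline.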

[19] = target: Estrogen-related receptor gamma (Homo sapiens) (UniProt P62508); experiment: ATG_ERRg_TRANS: Attagene TRANS-FACTORIAL HepG2 Assay for human Estrogen-Related Receptor gamma (ERRg) (AID 2282977); conditions: HepG2 Attagene TRANS reporter, ERRg transactivation;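 note: hits increase reporter signal over DMSO so potencies reflect activators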
Outline: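 Transient HepG2 transfectants, 24 h compound exposure, GAL4-UAS reporter mRNA by RT-PCR/6-FAM labelling/capillary electrophoresis; positive direction vs DMSO.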

Measured: AC50

Chain of Bile acid receptor (Homo sapiens) (Q96RI1 whole entry, looked up, the tested form may be a part): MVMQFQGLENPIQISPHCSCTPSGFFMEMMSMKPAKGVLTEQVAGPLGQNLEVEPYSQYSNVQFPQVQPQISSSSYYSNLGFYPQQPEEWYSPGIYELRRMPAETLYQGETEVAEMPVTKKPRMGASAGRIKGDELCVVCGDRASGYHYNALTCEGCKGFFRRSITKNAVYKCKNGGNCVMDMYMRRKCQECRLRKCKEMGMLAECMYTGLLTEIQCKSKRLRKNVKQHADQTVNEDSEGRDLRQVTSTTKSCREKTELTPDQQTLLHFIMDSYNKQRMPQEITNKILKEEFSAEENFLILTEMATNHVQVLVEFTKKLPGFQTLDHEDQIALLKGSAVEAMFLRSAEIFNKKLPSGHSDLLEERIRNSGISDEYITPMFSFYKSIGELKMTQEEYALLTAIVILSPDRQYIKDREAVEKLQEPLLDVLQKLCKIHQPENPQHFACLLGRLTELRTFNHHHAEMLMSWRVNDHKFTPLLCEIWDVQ
Chain of Nuclear receptor subfamily 4 group A member 2 (Homo sapiens) (P43354 whole entry, looked up, the tested form may be a part): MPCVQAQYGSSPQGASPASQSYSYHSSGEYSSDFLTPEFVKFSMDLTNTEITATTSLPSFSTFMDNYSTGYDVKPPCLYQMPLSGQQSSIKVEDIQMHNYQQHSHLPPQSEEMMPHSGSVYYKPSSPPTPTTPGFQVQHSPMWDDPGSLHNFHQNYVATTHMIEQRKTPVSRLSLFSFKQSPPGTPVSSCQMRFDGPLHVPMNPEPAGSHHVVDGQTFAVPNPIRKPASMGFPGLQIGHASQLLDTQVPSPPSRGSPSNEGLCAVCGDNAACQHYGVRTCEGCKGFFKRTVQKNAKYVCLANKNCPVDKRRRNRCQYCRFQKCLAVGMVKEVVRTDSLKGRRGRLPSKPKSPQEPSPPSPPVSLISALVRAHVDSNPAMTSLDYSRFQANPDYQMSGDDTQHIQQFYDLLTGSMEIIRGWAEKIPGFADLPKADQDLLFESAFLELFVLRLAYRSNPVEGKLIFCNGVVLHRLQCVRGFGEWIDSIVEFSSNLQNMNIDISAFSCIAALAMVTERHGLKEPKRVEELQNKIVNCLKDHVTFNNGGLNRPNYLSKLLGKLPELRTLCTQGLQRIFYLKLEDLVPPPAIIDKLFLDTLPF
Chain of Steroid hormone receptor ERR1 (Homo sapiens) (P11474 whole entry, looked up, the tested form may be a part): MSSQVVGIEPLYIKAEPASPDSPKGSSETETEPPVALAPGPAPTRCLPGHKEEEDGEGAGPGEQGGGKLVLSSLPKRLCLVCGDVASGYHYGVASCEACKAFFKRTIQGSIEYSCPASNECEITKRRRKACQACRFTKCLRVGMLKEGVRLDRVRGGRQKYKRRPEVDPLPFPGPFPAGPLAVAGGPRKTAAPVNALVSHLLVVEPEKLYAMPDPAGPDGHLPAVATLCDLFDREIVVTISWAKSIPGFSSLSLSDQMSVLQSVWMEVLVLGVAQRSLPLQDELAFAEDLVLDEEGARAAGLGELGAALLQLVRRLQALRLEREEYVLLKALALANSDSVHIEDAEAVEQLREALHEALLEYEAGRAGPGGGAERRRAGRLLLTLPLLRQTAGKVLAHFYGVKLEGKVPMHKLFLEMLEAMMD
Chain of Oxysterols receptor LXR-alpha (Homo sapiens) (Q13133 whole entry, looked up, the tested form may be a part): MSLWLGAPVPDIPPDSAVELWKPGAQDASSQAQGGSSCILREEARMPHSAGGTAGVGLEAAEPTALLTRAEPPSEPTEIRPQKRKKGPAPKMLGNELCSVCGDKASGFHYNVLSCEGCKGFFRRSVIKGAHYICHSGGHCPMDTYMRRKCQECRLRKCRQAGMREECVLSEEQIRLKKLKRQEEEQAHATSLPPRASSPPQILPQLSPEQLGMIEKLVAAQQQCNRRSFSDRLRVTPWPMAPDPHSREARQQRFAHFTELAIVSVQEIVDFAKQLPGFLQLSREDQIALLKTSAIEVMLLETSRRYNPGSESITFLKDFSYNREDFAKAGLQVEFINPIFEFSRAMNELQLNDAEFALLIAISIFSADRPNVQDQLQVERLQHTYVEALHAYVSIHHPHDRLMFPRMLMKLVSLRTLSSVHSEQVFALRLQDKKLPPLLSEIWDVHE
Chain of X-box-binding protein 1 (Homo sapiens) (P17861 whole entry, looked up): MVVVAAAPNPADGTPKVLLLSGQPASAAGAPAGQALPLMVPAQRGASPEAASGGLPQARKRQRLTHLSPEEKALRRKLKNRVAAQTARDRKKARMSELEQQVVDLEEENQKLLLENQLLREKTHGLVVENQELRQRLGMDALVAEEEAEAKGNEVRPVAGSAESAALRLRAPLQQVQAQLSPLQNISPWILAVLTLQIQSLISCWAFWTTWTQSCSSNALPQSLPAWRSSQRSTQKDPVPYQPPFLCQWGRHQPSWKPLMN
Chain of Nuclear receptor subfamily 1 group I member 3 (Homo sapiens) (Q14994 whole entry, looked up, the tested form may be a part): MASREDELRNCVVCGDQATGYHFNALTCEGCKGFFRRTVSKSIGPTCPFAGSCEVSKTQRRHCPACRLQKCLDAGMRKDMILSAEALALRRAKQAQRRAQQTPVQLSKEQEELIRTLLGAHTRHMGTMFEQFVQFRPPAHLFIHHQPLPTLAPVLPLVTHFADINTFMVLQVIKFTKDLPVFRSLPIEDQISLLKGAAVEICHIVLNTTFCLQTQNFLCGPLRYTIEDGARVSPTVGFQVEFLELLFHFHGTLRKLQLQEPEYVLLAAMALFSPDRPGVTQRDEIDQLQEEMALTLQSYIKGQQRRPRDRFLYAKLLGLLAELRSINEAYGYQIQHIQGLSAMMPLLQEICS
Chain of Nuclear respiratory factor 1 (Homo sapiens) (Q16656 whole entry, looked up): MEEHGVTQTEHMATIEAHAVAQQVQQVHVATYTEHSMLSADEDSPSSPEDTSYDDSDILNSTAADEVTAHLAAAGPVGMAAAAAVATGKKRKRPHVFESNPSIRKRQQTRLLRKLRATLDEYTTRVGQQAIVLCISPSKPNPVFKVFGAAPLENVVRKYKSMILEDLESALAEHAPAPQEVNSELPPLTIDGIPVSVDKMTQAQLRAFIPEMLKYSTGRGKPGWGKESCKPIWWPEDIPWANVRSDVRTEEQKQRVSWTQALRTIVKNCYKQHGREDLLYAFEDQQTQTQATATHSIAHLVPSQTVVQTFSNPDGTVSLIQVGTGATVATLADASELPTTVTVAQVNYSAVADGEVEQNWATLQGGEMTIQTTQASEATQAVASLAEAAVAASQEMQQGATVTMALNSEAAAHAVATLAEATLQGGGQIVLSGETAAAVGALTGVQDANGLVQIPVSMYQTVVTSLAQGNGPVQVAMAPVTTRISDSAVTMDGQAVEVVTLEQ
Chain of Transcriptional activator Myb (Homo sapiens) (P10242 whole entry, looked up): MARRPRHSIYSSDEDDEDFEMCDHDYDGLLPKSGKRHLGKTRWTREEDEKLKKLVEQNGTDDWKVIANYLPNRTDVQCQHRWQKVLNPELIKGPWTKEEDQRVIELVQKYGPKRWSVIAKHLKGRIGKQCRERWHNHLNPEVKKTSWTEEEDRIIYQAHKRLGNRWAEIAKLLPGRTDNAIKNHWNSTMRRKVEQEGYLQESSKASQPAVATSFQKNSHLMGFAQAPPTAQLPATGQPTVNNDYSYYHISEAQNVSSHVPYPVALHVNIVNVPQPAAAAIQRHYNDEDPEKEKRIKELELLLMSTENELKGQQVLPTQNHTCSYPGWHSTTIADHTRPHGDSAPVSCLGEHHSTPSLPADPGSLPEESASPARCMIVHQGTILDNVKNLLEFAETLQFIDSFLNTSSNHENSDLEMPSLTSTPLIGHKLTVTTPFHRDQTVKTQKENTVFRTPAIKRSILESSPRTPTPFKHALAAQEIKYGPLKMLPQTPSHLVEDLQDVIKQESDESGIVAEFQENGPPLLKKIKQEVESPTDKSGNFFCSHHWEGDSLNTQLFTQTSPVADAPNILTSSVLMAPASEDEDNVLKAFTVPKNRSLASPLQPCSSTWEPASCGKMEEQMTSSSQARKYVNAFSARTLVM
Chain of Estrogen receptor (Homo sapiens) (P03372 whole entry, looked up, the tested form may be a part): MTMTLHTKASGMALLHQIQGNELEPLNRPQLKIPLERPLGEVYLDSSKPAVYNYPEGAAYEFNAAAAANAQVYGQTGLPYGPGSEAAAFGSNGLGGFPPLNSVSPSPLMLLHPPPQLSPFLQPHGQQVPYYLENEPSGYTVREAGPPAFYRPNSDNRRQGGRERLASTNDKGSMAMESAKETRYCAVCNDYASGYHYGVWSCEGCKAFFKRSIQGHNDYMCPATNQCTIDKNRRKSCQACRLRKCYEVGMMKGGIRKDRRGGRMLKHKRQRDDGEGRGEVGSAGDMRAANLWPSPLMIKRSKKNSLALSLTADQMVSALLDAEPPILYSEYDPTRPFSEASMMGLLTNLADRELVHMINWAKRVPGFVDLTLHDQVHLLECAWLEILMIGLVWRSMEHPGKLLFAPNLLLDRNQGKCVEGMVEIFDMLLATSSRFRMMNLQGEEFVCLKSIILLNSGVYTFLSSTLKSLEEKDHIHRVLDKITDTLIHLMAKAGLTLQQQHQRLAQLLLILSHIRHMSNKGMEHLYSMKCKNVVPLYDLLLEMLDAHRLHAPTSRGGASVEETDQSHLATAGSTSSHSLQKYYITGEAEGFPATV
Chain of Hepatocyte nuclear factor 4-alpha (Homo sapiens) (P41235 whole entry, looked up, the tested form may be a part): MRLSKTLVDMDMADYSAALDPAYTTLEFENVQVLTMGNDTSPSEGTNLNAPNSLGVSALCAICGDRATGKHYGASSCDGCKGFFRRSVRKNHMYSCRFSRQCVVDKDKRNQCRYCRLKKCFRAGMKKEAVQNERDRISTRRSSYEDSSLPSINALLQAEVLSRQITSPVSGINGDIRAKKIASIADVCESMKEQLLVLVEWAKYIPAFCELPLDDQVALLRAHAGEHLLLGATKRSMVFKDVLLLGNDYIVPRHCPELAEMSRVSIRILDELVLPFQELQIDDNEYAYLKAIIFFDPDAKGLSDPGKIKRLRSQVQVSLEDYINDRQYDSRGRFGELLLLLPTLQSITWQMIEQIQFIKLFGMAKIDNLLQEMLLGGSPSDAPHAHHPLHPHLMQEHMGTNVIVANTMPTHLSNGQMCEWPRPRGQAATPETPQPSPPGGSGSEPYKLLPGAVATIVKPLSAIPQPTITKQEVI

CC1CCC(C(C)(C)O)CC1 (stereo not given)
not listed: [15] | [16] | [17] | [18] | [19]
inactive: all other assays above

OCCOCCOCCOCCO
not listed: [3] | [5] | [6] | [7] | [8] | [10] | [18] | [19]
inactive: all other assays above

CCCC(=O)C(C)=O
inactive: [1] | [2] | [3] | [18] | [4] | [19] | [8] | [16] | [13] | [14]

BrC1CCC(Br)C(Br)CCC(Br)C(Br)CCC1Br (stereo not given)
active: [2] 2.52 µM | [4] 45.5 µM | [14] 110 µM
inactive: [1] | [15] | [18] | [5] | [7] | [8] | [9] | [16] | [13]

CN1[C@@H]2CC(OC(=O)[C@H](CO)c3ccccc3)C[C@H]1[C@@H]1O[C@@H]12 (stereo not given in full)
inactive: [1] | [2] | [15] | [4] | [6] | [9] | [10] | [16] | [12] | [13]

CCCCCCCCCC=O
inactive: [1] | [2] | [15] | [4] | [16] | [13] | [14]

COC(=O)Cc1cccc2ccccc12
inactive: [1] | [2] | [3] | [15] | [7] | [9] | [16] | [13] | [14]

COc1ccc(O)cc1
not listed: [3] | [7] | [8] | [11] | [15] | [16] | [18] | [19]
inactive: all other assays above

COC(=O)C1=C(C)NC(C)=C(C(=O)OCCN(C)Cc2ccccc2)C1c1cccc([N+](=O)[O-])c1 (stereo not given)
inactive: [1] | [15] | [5] | [12] | [13]
active: [2] 0.227 µM | [8] 0.637 µM | [17] 27.2 µM | [14] 6.96 µM

OCc1cccnc1
inactive: [1] | [3] | [15] | [4] | [5] | [6] | [8] | [11] | [12] | [13]

O=C1CCCCCCCCCCCCCCO1
inactive: [1] | [2] | [4] | [5] | [6] | [7] | [13]

COC(=O)c1ccc(C)cc1
not listed: [5] | [17] | [18] | [19]
inactive: all other assays above

CC[C@]12CCCN3CCc4c(n(c5ccccc45)[C@@](O)(C(=O)OC)C1)[C@@H]32
not listed: [3] | [5] | [7] | [8] | [9] | [10] | [15] | [17]
inactive: all other assays above

CCCCN
not listed: [8] | [9] | [12] | [15] | [16] | [18] | [19]
inactive: all other assays above

C=CC(=O)NCOCC(C)C
active: [2] 34.3 µM
inactive: [1] | [4] | [5] | [8] | [11] | [16] | [12] | [17] | [13] | [14]
